Data reported in PubChem BioAssay.
For some of these results: Measured potencies and affinities stand elsewhere. Active and inactive are the calls of the source. Unless noted, no rule for the calls is given here.

What was measured:
[1] = antimalarial activity against Dd2 strain (AID 2302;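 active = growth inhibition above 50% at the single 2 µM test dose, taken to imply half-maximal potency below 2 µM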;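 also: 0% = DMSO untreated growth and 100% = chloroquine plus artemisinin killed control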); settings: P. falciparum Dd2 in RBCs, LDH growth readout, 72 h; at 2 µM; hits give high values
[2] = HepG2 cytotoxicity, primary screen, cytotoxicity control for P. falciparum antimalarial project, cell-based, ATP luminescence (AID 2303;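 active = inhibition above 50%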;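 also: 0% = DMSO wells and 100% = digitonin-killed cells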); settings: HepG2 viability, 24-48 h, at 10 µM, hits give high values
[3] = molecular target: L-lactate dehydrogenase (Plasmodium falciparum (isolate CDC / Honduras)) (UniProt Q27743); test: PfLDH activity inhibition – cell lysate, 3D7 strain, counter-screen for P. falciparum growth inhibition project (AID 2304);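 also: 0% = vehicle and 100% = reference inhibitor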; settings: P. falciparum 3D7 crude extract, LDH APAD/NBT absorbance; at 2 µM; hits give high values
Chain of L-lactate dehydrogenase (Plasmodium falciparum (isolate CDC / Honduras)) (Q27743 whole entry, looked up): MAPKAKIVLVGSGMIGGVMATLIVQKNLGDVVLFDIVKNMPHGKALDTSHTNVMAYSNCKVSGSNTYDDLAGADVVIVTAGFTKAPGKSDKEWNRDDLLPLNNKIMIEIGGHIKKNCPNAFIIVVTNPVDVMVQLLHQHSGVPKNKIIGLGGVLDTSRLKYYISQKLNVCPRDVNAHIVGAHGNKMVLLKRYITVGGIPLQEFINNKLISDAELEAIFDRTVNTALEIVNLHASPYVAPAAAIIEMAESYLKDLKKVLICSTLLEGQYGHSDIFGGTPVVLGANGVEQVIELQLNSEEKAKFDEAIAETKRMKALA

[4] = inhibition of 3D7 malaria parasite growth – strain 3D7 (AID 2306);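 also: 0% = DMSO wells and 100% = chloroquine plus artemisinin control wells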; settings: P. falciparum 3D7 erythrocytic growth, LDH absorbance, 72 h; at 2 µM; hits give high values
[5] = molecular target: Calcium-dependent protein kinase 1 (Plasmodium falciparum (isolate 3D7)) (UniProt P62344); test: PfCDPK1 kinase inhibitors, biochemical, TCAMS library (AID 1159585; cut-off not given, nearly all actives have IC50 up to about 0.98 µM;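 also: inhibitors leave more ATP so luminescence rises with inhibition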); settings: recombinant PfCDPK1, Kinase-Glo ATP depletion luminescence
Chain of Calcium-dependent protein kinase 1 (Plasmodium falciparum (isolate 3D7)) (P62344 whole entry, looked up): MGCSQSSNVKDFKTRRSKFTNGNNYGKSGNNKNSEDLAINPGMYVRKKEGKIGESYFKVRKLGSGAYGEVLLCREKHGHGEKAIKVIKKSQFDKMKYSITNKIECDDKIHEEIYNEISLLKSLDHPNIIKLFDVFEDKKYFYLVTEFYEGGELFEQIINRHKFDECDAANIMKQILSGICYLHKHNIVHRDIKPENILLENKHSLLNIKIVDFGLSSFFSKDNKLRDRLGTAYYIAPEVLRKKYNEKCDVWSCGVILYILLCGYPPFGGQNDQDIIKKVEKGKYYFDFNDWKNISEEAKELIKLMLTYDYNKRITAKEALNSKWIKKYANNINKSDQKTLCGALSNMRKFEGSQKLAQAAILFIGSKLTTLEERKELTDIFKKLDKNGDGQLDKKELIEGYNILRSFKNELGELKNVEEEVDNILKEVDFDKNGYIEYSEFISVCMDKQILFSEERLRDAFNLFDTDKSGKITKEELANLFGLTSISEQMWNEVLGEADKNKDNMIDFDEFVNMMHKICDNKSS

[6] = molecular target: Plasmodium falciparum protein kinase 6 (PK6, PF3D7_1337100) (UniProt Q8IDW1); test: PfPK6 kinase inhibitors, biochemical, TCAMS library (AID 1159586); settings: recombinant PfPK6, Kinase-Glo ATP depletion luminescence
Chain of Plasmodium falciparum protein kinase 6 (PK6, PF3D7_1337100) (Q8IDW1 1-305): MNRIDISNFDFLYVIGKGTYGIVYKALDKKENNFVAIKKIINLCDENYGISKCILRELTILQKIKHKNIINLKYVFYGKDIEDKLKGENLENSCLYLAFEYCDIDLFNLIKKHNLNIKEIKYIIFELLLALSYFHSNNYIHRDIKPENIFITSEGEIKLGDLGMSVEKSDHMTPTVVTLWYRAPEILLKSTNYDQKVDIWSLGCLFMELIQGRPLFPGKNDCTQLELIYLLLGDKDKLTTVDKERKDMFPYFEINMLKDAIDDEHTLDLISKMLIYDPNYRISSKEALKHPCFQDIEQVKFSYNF

[7] = molecular target: Protein kinase 7 (PK7), Plasmodium falciparum 3D7 (PF3D7_0213400) (UniProt Q7YTF7); test: inhibition of Plasmodium PK7 catalytic activity – biochemical, TCAMS antimalarial set, Kinase-Glo luminescence (AID 1159587); settings: recombinant PfPK7, Kinase-Glo ATP depletion luminescence
Chain of Protein kinase 7 (PK7), Plasmodium falciparum 3D7 (PF3D7_0213400) (Q7YTF7 1-343): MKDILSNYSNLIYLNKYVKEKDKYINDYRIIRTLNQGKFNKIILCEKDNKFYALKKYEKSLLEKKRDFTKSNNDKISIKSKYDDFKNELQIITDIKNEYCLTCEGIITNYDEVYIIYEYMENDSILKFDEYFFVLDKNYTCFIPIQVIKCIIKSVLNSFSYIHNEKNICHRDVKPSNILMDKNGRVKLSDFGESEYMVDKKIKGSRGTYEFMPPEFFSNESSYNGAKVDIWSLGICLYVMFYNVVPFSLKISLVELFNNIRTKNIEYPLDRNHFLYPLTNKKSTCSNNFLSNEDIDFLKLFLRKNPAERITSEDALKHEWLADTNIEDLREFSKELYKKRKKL

[8] = molecular target: Calcium-dependent protein kinase 4 (Plasmodium falciparum (isolate 3D7)) (UniProt Q8IBS5); test: PfCDPK4 kinase inhibitors, biochemical, TCAMS library (AID 1159588; cut-off not given, nearly all actives have IC50 up to about 0.91 µM); settings: recombinant PfCDPK4, Kinase-Glo ATP depletion luminescence
Chain of Calcium-dependent protein kinase 4 (Plasmodium falciparum (isolate 3D7)) (Q8IBS5 whole entry, looked up): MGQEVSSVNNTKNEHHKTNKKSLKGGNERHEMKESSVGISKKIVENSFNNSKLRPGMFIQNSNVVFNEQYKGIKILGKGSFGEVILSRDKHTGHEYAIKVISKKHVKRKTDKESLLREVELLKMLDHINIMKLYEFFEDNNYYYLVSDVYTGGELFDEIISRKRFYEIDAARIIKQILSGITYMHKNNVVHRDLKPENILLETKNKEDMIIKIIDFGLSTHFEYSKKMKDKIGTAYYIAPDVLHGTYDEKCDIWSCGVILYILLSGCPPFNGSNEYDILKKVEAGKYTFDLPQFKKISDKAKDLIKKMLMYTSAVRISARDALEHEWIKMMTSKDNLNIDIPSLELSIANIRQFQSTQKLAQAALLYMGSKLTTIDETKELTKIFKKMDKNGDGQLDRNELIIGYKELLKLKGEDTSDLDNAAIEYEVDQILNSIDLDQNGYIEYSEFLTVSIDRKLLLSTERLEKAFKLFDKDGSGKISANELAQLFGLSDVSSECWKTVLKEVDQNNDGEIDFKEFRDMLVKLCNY

Cc1[nH]c2ccccc2c(=O)c1Br
active: growth inhibition [1] 84% | growth inhibition [4] 94%
inactive: inhibition [2] 2% | inhibition [3] 3% | outcome [5] | outcome [6] | outcome [7] | outcome [8]

O=C(/C=C/c1ccc(Cl)c(Cl)c1)NCCCCCCN1CCN(C(=O)Nc2ccc(Cl)c(Cl)c2)CC1
active: growth inhibition [4] 88%
inactive: growth inhibition [1] 0% | inhibition [2] 23% | inhibition [3] -1% | outcome [5] | outcome [6] | outcome [7] | outcome [8]

O=C(Nc1cccc(-c2ccc(-c3nc4ccccc4[nH]3)s2)c1)c1ccncc1
active: inhibition [2] 67% | growth inhibition [4] 92%
inactive: growth inhibition [1] 29% | inhibition [3] -9% | outcome [5] | outcome [6] | outcome [7] | outcome [8]

O=C(NC1CCCCN(Cc2ccccc2O)C1)c1cccc(C(F)(F)F)c1 (stereo not given)
inactive: inhibition [2] -4% | inhibition [3] -6% | outcome [5] | outcome [6] | outcome [7] | outcome [8]
active: growth inhibition [1] 64% | growth inhibition [4] 93%

COc1ccc2nc3cc(Cl)ccc3c(Nc3ccc(C(=O)O)cc3)c2c1
active: growth inhibition [1] 95% | growth inhibition [4] 94%
inactive: inhibition [2] -7% | inhibition [3] 6% | outcome [5] | outcome [6] | outcome [7] | outcome [8]

CCCCCN1CCCN(Cc2cccc(NC(=O)c3ccc4ccccc4c3)c2)CC1
inactive: growth inhibition [1] 16% | inhibition [2] 27% | inhibition [3] -5% | outcome [5] | outcome [6] | outcome [7] | outcome [8]
active: growth inhibition [4] 86%

Cc1ccc(F)c(OCC2CCN(c3ncc(C(=O)NC4CC4)cc3Cl)CC2)c1
inactive: inhibition [2] 9% | inhibition [3] -3% | outcome [5] | outcome [6] | outcome [7] | outcome [8]
active: growth inhibition [1] 95% | growth inhibition [4] 96%

O=C(/C=C/c1ccc(Cl)c(Cl)c1)NCCCCCN1CCCN(C(=O)Nc2ccc(F)c(F)c2)CC1
active: growth inhibition [4] 102%
inactive: growth inhibition [1] -1% | inhibition [2] 26% | inhibition [3] -2% | outcome [5] | outcome [6] | outcome [7] | outcome [8]

COc1ccc2nccc([C@@H](O)CN3CCC(NCc4ccc5c(n4)NCCC5)CC3)c2c1
active: growth inhibition [4] 101%
inactive: growth inhibition [1] 39% | inhibition [2] 21% | inhibition [3] -3% | outcome [5] | outcome [6] | outcome [7] | outcome [8]

Fc1ccc2nc(-c3ccc(-c4ccc(CNCCc5cccnc5)cc4)s3)[nH]c2c1
inactive: inhibition [2] 40% | inhibition [3] -7% | outcome [5] | outcome [6] | outcome [7] | outcome [8]
active: growth inhibition [1] 99% | growth inhibition [4] 100%

CC(Oc1ccc(Cl)cc1)C(=O)Nc1cc(C(F)(F)F)ccc1-n1cncn1 (stereo not given)
active: growth inhibition [1] 98% | growth inhibition [4] 99%
inactive: inhibition [2] -2% | inhibition [3] 2% | outcome [5] | outcome [6] | outcome [7] | outcome [8]

COc1ccc2ccc(F)c(CCN3CCC(NCc4cc5c(cn4)OCCO5)CC3)c2n1
active: growth inhibition [4] 96%
inactive: growth inhibition [1] 36% | inhibition [2] 15% | inhibition [3] 3% | outcome [5] | outcome [6] | outcome [7] | outcome [8]

O=S(=O)(NC1=NCCC1)c1cccc(Nc2nc(C(F)(F)F)nc3ccccc23)c1
active: growth inhibition [4] 83%
inactive: growth inhibition [1] 8% | inhibition [2] 6% | inhibition [3] 0% | outcome [5] | outcome [6] | outcome [7] | outcome [8]

O=C(NCc1ccc(C(=O)N2CCC(N3CCCCC3)CC2)cc1)c1cc(-c2cccc(C(F)(F)F)c2)ccc1O
inactive: inhibition [2] -3% | inhibition [3] 1% | outcome [5] | outcome [6] | outcome [7] | outcome [8]
active: growth inhibition [1] 58% | growth inhibition [4] 100%

COc1cc(OC)cc(-c2nc3c(C#N)c(OCCN(C)C)ccc3[nH]2)c1
inactive: growth inhibition [1] 25% | inhibition [2] 4% | inhibition [3] -3% | outcome [5] | outcome [6] | outcome [7] | outcome [8]
active: growth inhibition [4] 99%

O=C(Nc1cccc(CN2CCCN(CC3CC3)CC2)c1)c1ccc(-c2ccccc2)cc1
inactive: growth inhibition [1] 5% | inhibition [2] 15% | inhibition [3] 6% | outcome [5] | outcome [6] | outcome [7] | outcome [8]
active: growth inhibition [4] 96%

Cc1nn(-c2ccccc2)c2sc(C(=O)N(CCCN(C)C)c3nc(-c4ccccc4)cs3)cc12
active: inhibition [2] 99% | growth inhibition [4] 95%
inactive: growth inhibition [1] 36% | inhibition [3] -2% | outcome [5] | outcome [6] | outcome [7] | outcome [8]

CCCCCCCN(Cc1ccc(OC(C)(C)C(=O)OCC)cc1)C(=O)Nc1ccccc1OCC
inactive: inhibition [2] -5% | inhibition [3] -3% | outcome [5] | outcome [6] | outcome [7] | outcome [8]
active: growth inhibition [1] 94% | growth inhibition [4] 93%

CC(C)(C)Cn1cc(-c2ccc(C(=O)NCCc3ccc(S(C)(=O)=O)cc3)cc2)c(N)n1 (tested in a mixture with another compound)
inactive: growth inhibition [1] 10% | inhibition [2] 7% | inhibition [3] -1% | outcome [5] | outcome [6] | outcome [7] | outcome [8]
active: growth inhibition [4] 86%

COc1ccccc1-n1c(SCC(=O)Nc2ccccc2F)nc2cccnc21
active: growth inhibition [1] 88% | growth inhibition [4] 96%
inactive: inhibition [2] -21% | inhibition [3] 0% | outcome [5] | outcome [6] | outcome [7] | outcome [8]
